Assay [1] deals with Bile acid receptor (Homo sapiens) (UniProt Q96RI1). Briefly: ATG_IR1_CIS: Attagene CIS-FACTORIAL HepG2 Assay for human Nuclear Receptor Subfamily 1 Group H Member 4 (NR1H4), IR1 submotif (AID 2282946). Particulars: IR1 reporter transcription, actives raise or lower the signal. In outline:
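Readout: reporter transcript levels by RT-PCR with fluorescent capillary electrophoresis, from HepG2 cells transiently transfected with multiplexed cis-regulated reporters and dosed 24 h. Gain- or loss-of-signal fitted versus DMSO negative control.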

Assay [2] is described as follows: ATG_ISRE_CIS: Attagene CIS-FACTORIAL HepG2 Assay for human Interferon Regulatory Factor 1 (IRF1) binding to an Interferon-Stimulated Response Element (ISRE) (AID 2282948). Particulars: HepG2 ISRE cis-reporter (Attagene), mRNA transcription readout; actives raise or lower the signal. In outline: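 Signal reflects induction or loss of ISRE-linked reporter mRNA in transiently transfected HepG2 cells after a 24 h treatment, detected by fluorescent RT-PCR fragments on capillary electrophoresis and normalised to DMSO.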

The nature of assay [3]: ATG_M_06_CIS: Attagene CIS-FACTORIAL HepG2 Assay for M06 Transcription Factor (Internal Marker) (AID 2282950). Particulars: HepG2 Attagene CIS-FACTORIAL M06 internal marker reporter; actives raise or lower the signal. In a few lines: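 Cells (HepG2, transiently carrying cis-driven reporter units) receive chemical for 24 h before RNA isolation. Reporter cDNA is PCR-amplified, FAM-labelled by primer extension, HpaI-digested and sized on a capillary analyser.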

For assay [4], the target named is Hypoxia-inducible factor 1-alpha (Homo sapiens) (UniProt Q16665). Briefly: ATG_HIF1a_CIS: Attagene CIS-FACTORIAL HepG2 Assay for human Hypoxia Inducible Factor 1 (HIF1A) (AID 2282951). Particulars: HepG2 Attagene cis-factorial HIF1a reporter transcription; actives raise or lower the signal. In a few lines: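 Endogenous-TF cis reporter readout, human HepG2 cells, 24 h incubation; mRNA detected via RT-PCR and capillary electrophoresis fluorescence; DMSO-normalised bidirectional fitting.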

The target in assay [5] is Hepatocyte nuclear factor 6 (Homo sapiens) (UniProt Q9UBC0). Briefly: ATG_HNF6_CIS: Attagene CIS-FACTORIAL HepG2 Assay for human Hepatocyte Nuclear Factor 6 (HNF6) (AID 2282952). Particulars: HepG2 Attagene cis-factorial HNF6 reporter transcription; actives raise or lower the signal. In outline: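 Endogenous factor activity read in transiently transfected HepG2 via promoter-regulated reporter transcripts. RNA harvested 24 h post-dosing, reverse-transcribed, PCR-amplified, FAM-labelled, HpaI-digested and resolved by capillary electrophoresis; fitted in both directions against DMSO.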

Assay [6] concerns the target Heat shock factor protein 1 (Homo sapiens) (UniProt Q00613). Briefly: ATG_HSE_CIS: Attagene CIS-FACTORIAL HepG2 Assay for human Heat Shock Transcription Factor 1 (HSE) (AID 2282953). The note with it: HepG2 HSE cis-reporter, Attagene RNA transcription; actives raise or lower the signal. In outline: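 Liver-derived HepG2 cells carry transiently introduced multiple reporter units governed by cis promoters. Reporter RNA measured 24 h post-dose through reverse transcription, PCR amplification, fluorescent labelling and capillary electrophoresis, normalised to DMSO.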

Assay [7] can be described thus: ATG_MRE_CIS: Attagene CIS-FACTORIAL HepG2 Assay for human Metal Responsive Element (MRE) (AID 2282954). Particulars: HepG2 MRE cis-reporter transcription, Attagene multiplex; actives raise or lower the signal. In a few lines: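 Cells were transfected with cis-promoter reporter transcription units, then dosed for 24 h. RNA was reverse-transcribed, amplified, fluorescently labelled and resolved by capillary electrophoresis, and activity was fitted in both directions relative to DMSO.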

Assay [8] in a line: ATG_PBREM_CIS: Attagene CIS-FACTORIAL HepG2 Assay for human Phenobarbital-responsive Enhancer Module (PBREM) (AID 2282955). The note with it: HepG2 PBREM cis-reporter, Attagene multiplexed transcription; actives raise or lower the signal. In a few lines: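 Readout: reporter mRNA, fluorescent RT-PCR fragments separated by capillary electrophoresis. System: HepG2 transiently transfected with cis-regulated reporter units. Exposure: 24 h. Analysis: bidirectional, DMSO baseline.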

The target of assay [9] is Paired box protein Pax-6 (Homo sapiens) (UniProt P26367). Briefly: ATG_Pax6_CIS: Attagene CIS-FACTORIAL HepG2 Assay for human Paired Box 6 (PAX6) (AID 2282956). The note with it: HepG2 CIS-FACTORIAL PAX6 reporter transcription, RNA readout; actives raise or lower the signal. In outline:
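Values derive from bidirectional curve fitting of reporter mRNA signal relative to DMSO. HepG2 cells bearing transfected cis-regulated MRTUs were exposed for 24 h; transcripts were read by RT-PCR and capillary electrophoresis.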

Assay [10] can be described thus: ATG_PXRE_CIS: Attagene CIS-FACTORIAL HepG2 Assay for human Pregnane X Receptor Element (PXRE) (AID 2282957). Particulars: HepG2 Attagene CIS-FACTORIAL PXRE reporter, mRNA; actives raise or lower the signal. In outline: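 Reporter transcripts under endogenous PXR-responsive cis-regulation quantified from total RNA of transfected HepG2 cells 24 h post-dosing, via RT-PCR with fluorescent primer extension and capillary electrophoresis. Gain or loss of signal fitted against DMSO baseline.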

Assay [11] in a line: ATG_PPRE_CIS: Attagene CIS-FACTORIAL HepG2 Assay for human Peroxisome Proliferator-activated Response Element (PPRE) (AID 2282958). The note with it: HepG2 PPRE cis-element reporter, Attagene transcription factor profiling; actives raise or lower the signal. In outline:
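After human HepG2 hepatoma cells were transiently transfected with cis-promoter reporter constructs, they were exposed to test chemicals for 24 hours. Reporter RNA was then reverse-transcribed, PCR-amplified, FAM-labeled, HpaI-digested and quantified by capillary electrophoresis.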

Assay [12] is described as follows: ATG_RORE_CIS: Attagene CIS-FACTORIAL HepG2 Assay for human RAR-related Orphan Receptor Element (RORE) (AID 2282959). Particulars: HepG2 Attagene cis-factorial RORE reporter, mRNA; actives raise or lower the signal. In outline: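 Measured here: transcript induction of a cis-regulated reporter in HepG2 cells transiently transfected via FuGene 6. After 24 h, RNA was processed by RT-PCR and fluorescent capillary electrophoresis; DMSO defined baseline activity.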

Assay [13] in a line: ATG_Sox_CIS: Attagene CIS-FACTORIAL HepG2 Assay for human SRY-box transcription factor (SOX) (AID 2282960). The note with it: HepG2 Attagene cis-factorial SOX reporter, mRNA; actives raise or lower the signal. In a few lines:
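Using transiently transfected HepG2 cells, reporter transcription driven by cis elements was assessed 24 h after dosing. Signal was fluorescence of capillary-separated RT-PCR products, with DMSO defining baseline activity.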

Assay [14] is described as follows: ATG_SREBP_CIS: Attagene CIS-FACTORIAL HepG2 Assay for human Sterol Regulatory Element Binding (SREBP) (AID 2282962). Particulars: HepG2 Attagene cis-factorial SREBP reporter, mRNA; actives raise or lower the signal. In a few lines:
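Values derive from bidirectional curve fitting with DMSO as baseline. The underlying measurement is reporter mRNA from cis-element-regulated units in transiently transfected HepG2, quantified by RT-PCR and capillary electrophoresis after 24 h exposure.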

Assay [15] deals with Signal transducer and activator of transcription 3 (Homo sapiens) (UniProt P40763). Briefly: ATG_STAT3_CIS: Attagene CIS-FACTORIAL HepG2 Assay for human Signal Transducer and Activator of Transcription 3 (STAT3) (AID 2282963). The note with it: HepG2, Attagene cis-factorial STAT3 reporter transcription; actives raise or lower the signal. In outline:
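HepG2, MRTU-transfected, 24 h dosing. RNA → RT → PCR → FAM label → HpaI → CE. Bidirectional fit vs DMSO.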

Assay [16] is described as follows: ATG_TA_CIS: Attagene CIS-FACTORIAL HepG2 Assay for human TA Basal Promoter (AID 2282964). Particulars: HepG2 Attagene CIS-factorial TA basal promoter reporter; actives raise or lower the signal. In outline: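 Background internal-marker endpoint from a 52-component HepG2 cis-reporter panel. Cells treated 24 h; reporter transcripts quantified via RT-PCR and CE fluorescence against DMSO baseline.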

The nature of assay [17]: ATG_TCF_b_cat_CIS: Attagene CIS-FACTORIAL HepG2 Assay for human T-Cell-Factor with beta-catenin (TCF/b-cat) (AID 2282965). The note with it: HepG2 TCF/beta-catenin cis-reporter transcription, actives raise or lower the signal. In outline:
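HepG2 cells transiently transfected with multiple cis-promoter-regulated reporter transcription units, so endogenous transcription factor activity is measured. Reporter mRNA read 24 hours after dosing by RT-PCR, fluorescent labelling and capillary electrophoresis; bidirectional fitting against DMSO.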

Assay [18] is described as follows: ATG_GRE_CIS: Attagene CIS-FACTORIAL HepG2 Assay for human Glucocorticoid Response Elements (GRE) (AID 2282947). Particulars: HepG2 GRE cis-reporter, Attagene multiplex mRNA; actives raise or lower the signal. In a few lines: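 Cells (HepG2) bearing transfected cis-promoter reporter transcription units were treated with chemical for 24 hours. Reporter mRNA was measured via RT-PCR with capillary electrophoresis, and activity was fitted in both directions relative to DMSO.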

Assay [19] is described as follows: ATG_M_32_CIS: Attagene CIS-FACTORIAL HepG2 Assay for M32 Transcription Factor (Internal Marker) (AID 2282949).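 Also: background control marker of the multiplexed CIS panel rather than a real target.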 The note with it: HepG2 Attagene cis-factorial M32 reporter, mRNA; actives raise or lower the signal. In outline:
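HepG2 transfectants (cis-regulated reporter transcription units) dosed 24 h. Reporter mRNA by RT-PCR plus CE, analysed as gain or loss relative to DMSO.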

The target in assay [20] is Transcription factor Sp1 (Homo sapiens) (UniProt P08047). Briefly: ATG_Sp1_CIS: Attagene CIS-FACTORIAL HepG2 Assay for human Specificity Protein 1 (Sp1) (AID 2282961). The note with it: HepG2 Sp1 cis-reporter transcription, actives raise or lower the signal. In outline: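 After transient transfection of HepG2 cells with cis-promoter reporter units and 24 h chemical treatment, reporter transcripts were quantified by RT-PCR and capillary electrophoresis fluorescence. Gain- and loss-of-signal fitted against DMSO.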

Usually AC50 stands for the concentration at which the activity in the assay is half-maximal.

SMILES strings stand for the structures. Calls of active or inactive are those of the source. The calls were made as follows: active = hit-call score of the fitted dose curve at least 0.9, where 1 is the maximum; inactive = score below 0.9.

Chain of Hepatocyte nuclear factor 6 (Homo sapiens) (Q9UBC0 whole entry, looked up): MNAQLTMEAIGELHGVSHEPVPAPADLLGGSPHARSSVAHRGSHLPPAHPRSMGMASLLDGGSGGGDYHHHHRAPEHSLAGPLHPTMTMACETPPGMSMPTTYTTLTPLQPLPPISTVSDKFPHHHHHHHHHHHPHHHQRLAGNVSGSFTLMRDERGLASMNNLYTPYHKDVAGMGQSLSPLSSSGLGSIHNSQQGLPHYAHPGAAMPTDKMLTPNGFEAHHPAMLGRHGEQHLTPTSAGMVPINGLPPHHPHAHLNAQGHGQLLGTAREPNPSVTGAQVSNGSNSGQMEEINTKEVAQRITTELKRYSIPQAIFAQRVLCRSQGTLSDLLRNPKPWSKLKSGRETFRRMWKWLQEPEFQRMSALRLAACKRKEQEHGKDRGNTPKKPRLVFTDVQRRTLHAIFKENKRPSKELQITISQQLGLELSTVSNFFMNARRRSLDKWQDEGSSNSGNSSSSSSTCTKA
Chain of Hypoxia-inducible factor 1-alpha (Homo sapiens) (Q16665 whole entry, looked up): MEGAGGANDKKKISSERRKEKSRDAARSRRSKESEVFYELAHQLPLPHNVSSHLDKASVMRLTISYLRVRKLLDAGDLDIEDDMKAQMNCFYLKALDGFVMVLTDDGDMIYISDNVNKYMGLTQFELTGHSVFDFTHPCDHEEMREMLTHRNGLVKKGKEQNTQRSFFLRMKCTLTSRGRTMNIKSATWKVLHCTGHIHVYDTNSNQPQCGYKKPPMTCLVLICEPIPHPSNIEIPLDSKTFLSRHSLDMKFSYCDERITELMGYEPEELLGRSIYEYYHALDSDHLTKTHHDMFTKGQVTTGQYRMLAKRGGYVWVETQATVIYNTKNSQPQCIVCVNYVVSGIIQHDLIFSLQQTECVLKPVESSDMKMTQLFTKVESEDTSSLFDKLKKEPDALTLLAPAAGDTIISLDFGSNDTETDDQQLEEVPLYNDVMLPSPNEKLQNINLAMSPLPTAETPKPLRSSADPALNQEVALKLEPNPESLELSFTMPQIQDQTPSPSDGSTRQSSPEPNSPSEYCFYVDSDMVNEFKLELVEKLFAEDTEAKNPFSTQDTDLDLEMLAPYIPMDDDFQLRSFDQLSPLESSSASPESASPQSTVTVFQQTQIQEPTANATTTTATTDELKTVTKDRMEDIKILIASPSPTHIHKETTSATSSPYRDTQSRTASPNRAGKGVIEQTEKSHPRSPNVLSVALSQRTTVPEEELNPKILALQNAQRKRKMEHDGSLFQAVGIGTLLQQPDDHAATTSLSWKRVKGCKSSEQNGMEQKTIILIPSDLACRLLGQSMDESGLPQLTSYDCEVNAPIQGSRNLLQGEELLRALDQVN
Chain of Paired box protein Pax-6 (Homo sapiens) (P26367 whole entry, looked up): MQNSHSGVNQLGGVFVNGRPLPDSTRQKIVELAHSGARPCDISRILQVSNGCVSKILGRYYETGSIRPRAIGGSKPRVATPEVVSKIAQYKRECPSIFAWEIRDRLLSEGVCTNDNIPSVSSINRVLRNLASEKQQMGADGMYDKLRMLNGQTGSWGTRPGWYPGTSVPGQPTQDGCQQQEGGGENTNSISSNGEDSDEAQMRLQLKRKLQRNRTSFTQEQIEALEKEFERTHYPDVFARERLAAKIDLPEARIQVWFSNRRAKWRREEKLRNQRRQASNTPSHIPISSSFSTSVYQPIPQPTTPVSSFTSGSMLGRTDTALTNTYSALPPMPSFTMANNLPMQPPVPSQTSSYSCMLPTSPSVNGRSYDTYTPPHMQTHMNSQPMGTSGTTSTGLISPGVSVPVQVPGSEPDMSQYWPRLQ
Chain of Heat shock factor protein 1 (Homo sapiens) (Q00613 whole entry, looked up): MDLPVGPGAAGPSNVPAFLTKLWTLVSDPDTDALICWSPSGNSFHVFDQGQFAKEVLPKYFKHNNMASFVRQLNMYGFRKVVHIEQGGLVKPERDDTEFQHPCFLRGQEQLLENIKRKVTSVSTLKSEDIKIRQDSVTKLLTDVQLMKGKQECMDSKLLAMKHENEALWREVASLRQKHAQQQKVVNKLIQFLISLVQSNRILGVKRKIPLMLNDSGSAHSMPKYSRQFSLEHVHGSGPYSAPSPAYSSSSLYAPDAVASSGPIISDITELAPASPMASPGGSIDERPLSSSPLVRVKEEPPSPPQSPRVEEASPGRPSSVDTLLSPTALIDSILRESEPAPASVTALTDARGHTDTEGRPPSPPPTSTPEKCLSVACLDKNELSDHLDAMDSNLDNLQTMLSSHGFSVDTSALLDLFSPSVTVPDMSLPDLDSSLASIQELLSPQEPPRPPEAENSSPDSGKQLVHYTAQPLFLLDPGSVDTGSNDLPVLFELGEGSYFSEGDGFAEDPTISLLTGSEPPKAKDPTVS
Chain of Transcription factor Sp1 (Homo sapiens) (P08047 whole entry, looked up): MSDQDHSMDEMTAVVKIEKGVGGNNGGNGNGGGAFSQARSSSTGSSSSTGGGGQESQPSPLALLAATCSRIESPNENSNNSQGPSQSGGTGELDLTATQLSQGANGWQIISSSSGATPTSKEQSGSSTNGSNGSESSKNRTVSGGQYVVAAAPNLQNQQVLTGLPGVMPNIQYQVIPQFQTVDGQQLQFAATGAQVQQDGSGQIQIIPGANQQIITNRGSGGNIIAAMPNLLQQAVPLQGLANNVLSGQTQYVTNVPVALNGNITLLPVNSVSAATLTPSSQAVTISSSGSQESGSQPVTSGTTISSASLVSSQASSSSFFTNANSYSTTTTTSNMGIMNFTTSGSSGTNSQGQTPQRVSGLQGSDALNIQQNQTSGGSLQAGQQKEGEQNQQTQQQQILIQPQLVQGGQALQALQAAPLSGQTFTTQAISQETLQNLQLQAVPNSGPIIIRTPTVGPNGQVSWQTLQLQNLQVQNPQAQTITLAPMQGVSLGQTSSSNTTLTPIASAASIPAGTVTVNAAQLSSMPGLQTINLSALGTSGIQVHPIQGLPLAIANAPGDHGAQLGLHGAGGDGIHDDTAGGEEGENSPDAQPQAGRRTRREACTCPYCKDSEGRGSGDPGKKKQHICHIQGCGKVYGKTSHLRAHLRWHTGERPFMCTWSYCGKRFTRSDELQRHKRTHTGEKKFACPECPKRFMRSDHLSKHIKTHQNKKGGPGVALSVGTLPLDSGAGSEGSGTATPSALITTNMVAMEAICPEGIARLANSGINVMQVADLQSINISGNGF
Chain of Signal transducer and activator of transcription 3 (Homo sapiens) (P40763 whole entry, looked up): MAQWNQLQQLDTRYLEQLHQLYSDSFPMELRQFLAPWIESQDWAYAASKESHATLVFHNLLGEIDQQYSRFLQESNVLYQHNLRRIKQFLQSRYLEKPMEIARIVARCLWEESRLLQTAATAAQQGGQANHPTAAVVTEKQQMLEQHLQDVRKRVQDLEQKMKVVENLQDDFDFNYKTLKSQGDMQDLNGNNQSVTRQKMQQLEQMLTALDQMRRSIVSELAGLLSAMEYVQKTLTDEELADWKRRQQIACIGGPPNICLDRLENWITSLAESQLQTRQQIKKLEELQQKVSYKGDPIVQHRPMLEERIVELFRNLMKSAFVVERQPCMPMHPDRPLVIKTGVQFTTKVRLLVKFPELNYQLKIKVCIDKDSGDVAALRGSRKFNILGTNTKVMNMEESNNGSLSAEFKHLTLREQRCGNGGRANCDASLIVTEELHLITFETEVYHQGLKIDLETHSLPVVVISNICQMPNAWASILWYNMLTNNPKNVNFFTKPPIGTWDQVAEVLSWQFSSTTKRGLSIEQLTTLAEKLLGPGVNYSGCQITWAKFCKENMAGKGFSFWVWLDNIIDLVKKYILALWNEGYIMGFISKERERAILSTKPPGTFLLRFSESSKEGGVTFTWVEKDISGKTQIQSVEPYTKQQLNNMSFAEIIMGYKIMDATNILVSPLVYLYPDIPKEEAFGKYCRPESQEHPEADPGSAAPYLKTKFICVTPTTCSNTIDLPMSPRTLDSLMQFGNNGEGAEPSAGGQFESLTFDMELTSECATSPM
Chain of Bile acid receptor (Homo sapiens) (Q96RI1 whole entry, looked up): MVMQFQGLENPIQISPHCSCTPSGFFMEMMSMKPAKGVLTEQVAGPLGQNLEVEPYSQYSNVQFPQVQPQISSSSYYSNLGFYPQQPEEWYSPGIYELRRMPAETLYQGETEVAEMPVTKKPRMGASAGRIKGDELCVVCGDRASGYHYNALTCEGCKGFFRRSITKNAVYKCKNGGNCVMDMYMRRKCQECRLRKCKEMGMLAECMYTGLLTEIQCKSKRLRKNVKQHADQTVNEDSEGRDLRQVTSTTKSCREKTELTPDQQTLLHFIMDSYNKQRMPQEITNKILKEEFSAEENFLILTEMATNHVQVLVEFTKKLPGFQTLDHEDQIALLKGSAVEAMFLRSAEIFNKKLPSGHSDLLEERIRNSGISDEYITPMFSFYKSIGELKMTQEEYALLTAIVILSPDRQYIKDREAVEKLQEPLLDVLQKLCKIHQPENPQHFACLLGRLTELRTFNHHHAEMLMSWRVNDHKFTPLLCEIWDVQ

Take `Cc1cccc(Nc2ccccc2)c1`: the AC50 in [1] was 42.5 µM (active); in [6] it was 162 µM (active); in assay [7] it was 135 µM (active); in assay [9], 120 µM (active); in assay [10], 26.6 µM (active); in assay [14] it was 100 µM (active). In addition, the molecule was called inactive in [2], in [3], in assay [4], in assay [5], in [8] and in assay [11]. For the same molecule, the molecule was called inactive in assay [12], in assay [13], in assay [15], in [16] and in [17].

Turning to `CCCCC(CC)COC(C)=O` (stereo not given), the outcome in assay [18], in [2], in assay [19], in assay [3], in [4] and in assay [5] was inactive. In addition, the result in assay [6], in assay [7], in [8], in assay [9], in [10] and in assay [11] was inactive. For the same molecule, the molecule was classed as inactive in assay [12], in assay [13], in [20], in [14], in assay [15] and in assay [16].

Regarding `CCCC(=O)OC(C)(C)Cc1ccccc1`, the call in [18], in assay [2], in [19], in assay [3], in assay [4] and in assay [5] was inactive. In addition, the result in assay [6], in assay [7], in [8], in assay [9], in assay [12] and in assay [13] was inactive. Besides, the result in assay [20], in assay [14], in assay [15], in assay [16] and in assay [17] was inactive. Moreover, the AC50 is 27 µM (active) in [10] and 178 µM (active) in [11].

For `CS(=O)(=O)c1ccc(Cl)cc1`, the outcome in [18], in assay [2], in assay [19], in [3], in [4] and in assay [5] was inactive. The outcome in assay [6], in assay [7], in assay [8], in assay [9], in assay [12] and in assay [13] was inactive. The call in [20], in [14], in [15], in [16] and in assay [17] was inactive. The AC50 in assay [10] was 100 µM (active).

Turning to `Cc1cc(C)nc(NS(=O)(=O)c2ccc(N)cc2)n1`, the outcome in assay [18], in assay [2], in [19], in assay [3], in assay [4] and in assay [5] was inactive. In addition, the molecule was classed as inactive in assay [6], in assay [7], in assay [8], in assay [9], in assay [11] and in assay [13]. Also, the result in [14], in assay [15] and in assay [17] was inactive. Moreover, in assay [10], the concentration at half-maximal activity (AC50) is 46.5 µM (active).

As for `CCCCCCCC(=O)OCC(O)CO` (stereo not given), the outcome in assay [18], in [2], in assay [19], in assay [3], in assay [4] and in assay [5] was inactive. The outcome in [6], in assay [7], in assay [8], in [9], in [10] and in assay [11] was inactive. Besides, the call in [12], in assay [13], in assay [20], in assay [14], in assay [15] and in assay [16] was inactive. For the same molecule, the result in assay [17] was inactive.

Turning to `BrCc1cccc(Oc2ccccc2)c1`, the molecule was called inactive in assay [18], in assay [2], in assay [19], in [3], in assay [4] and in [5]. For the same molecule, the outcome in [6], in assay [7], in assay [8], in [9], in [11] and in assay [12] was inactive. For the same molecule, the call in assay [13], in assay [14], in [15] and in [16] was inactive. In addition, the AC50 in assay [10] was 26.3 µM (active); in assay [17], 100 µM (active).
